# Activity calls are given as the source filed them. Calls follow the shape of the full dose curve.
# Conditions: Ebola virus entry assay, ratio channel readout
SMILES,outcome,AC50
CN/C(=C\[N+](=O)[O-])NCCSCc1csc(CN(C)C)n1,inactive,–
CCCCC[C@H](O)/C=C/[C@@H]1[C@H]2C/C(=C/CCCC(=O)O)O[C@H]2C[C@H]1O,inactive,–
COCC1=C(C(=O)OC(C)OC(=O)OC(C)C)N2C(=O)[C@@H](NC(=O)/C(=N\OC)c3csc(N)n3)[C@H]2SC1 (some centres undefined),inactive,–
N#Cc1ccc(C(c2ccc(C#N)cc2)n2cncn2)cc1,inactive,–
C=CC1=C(C(=O)O)N2C(=O)[C@@H](NC(=O)/C(=N\O)c3csc(N)n3)[C@H]2SC1 (stereo in doubt),inactive,–
CN1C(=O)C(O)N=C(c2ccccc2)c2cc(Cl)ccc21 (centres undefined),inactive,–
C[C@@H]1O[C@@H](O[C@H]2CC[C@@]3(C)[C@H](CC[C@@H]4[C@H]3C[C@@H](O)[C@]3(C)[C@@H](C5=CC(=O)OC5)CC[C@]43O)C2)C[C@H](O)[C@@H]1O[C@H]1C[C@H](O)[C@H](O[C@H]2C[C@H](O)[C@@H](O)[C@@H](C)O2)[C@H](C)O1 (stereo in doubt),inactive,–
CC(C)CN(C[C@@H](O)[C@H](Cc1ccccc1)NC(=O)O[C@H]1CO[C@H]2OCC[C@H]21)S(=O)(=O)c1ccc(N)cc1,inactive,–
S=P(N1CC1)(N1CC1)N1CC1,inactive,–
CC(C)(C)NC[C@H](O)COc1ccccc1C1CCCC1,–,3.55 µM (active)
CC(CCc1ccc(O)cc1)NCCc1ccc(O)c(O)c1 (centres undefined),inactive,–
Clc1ccc2c(c1)C(c1ccccc1)=NCc1nncn1-2,inactive,–
C[C@@H]1[C@H](O)[C@@H](C)/C=C/C=C\C=C\C=C\C=C\C=C\C=C\[C@H](O[C@@H]2O[C@H](C)[C@@H](O)[C@H](N)[C@@H]2O)C[C@@H]2O[C@](O)(C[C@@H](O)C[C@@H](O)[C@H](O)CC[C@@H](O)C[C@@H](O)CC(=O)O[C@H]1C)C[C@H](O)[C@H]2C(=O)O (stereo in doubt),inactive,–
CNCCC=C1c2ccccc2CCc2ccccc21,–,7.95 µM (active)
COC(=O)C(c1ccccc1)C1CCCCN1 (centres undefined),inactive,–
OC[C@H]1O[C@@H](n2cnc3c2NC=NC[C@H]3O)C[C@@H]1O,inactive,–
C=CC[C@@H]1C=C(C)C[C@H](C)C[C@H](OC)[C@H]2O[C@@](O)(C(=O)C(=O)N3CCCC[C@H]3C(=O)O[C@H](C(C)=C[C@@H]3CC[C@H](O)[C@H](OC)C3)[C@@H](C)[C@@H](O)CC1=O)[C@@H](C)C[C@@H]2OC,inactive,–
COc1cc(C)c(/C=C/C(C)=C/C=C/C(C)=C/C(=O)O)c(C)c1C,inactive,–
C[C@]1(O)CC[C@H]2[C@@H]3CCC4=CC(=O)CC[C@]4(C)[C@@]3(F)[C@@H](O)C[C@@]21C,inactive,–
CN1[C@@H]2CCC[C@@H]1CC(NC(=O)c1nn(C)c3ccccc13)C2 (some centres undefined),inactive,–
CC(CCc1ccccc1)NCC(O)c1ccc(O)c(C(N)=O)c1 (centres undefined),inactive,–
CCC[C@@H]1C[C@@H](C(=O)N[C@@H]([C@H]2O[C@H](SC)[C@H](O)[C@@H](O)[C@H]2O)[C@H](C)Cl)N(C)C1,inactive,–
CCCCC(C)(O)C/C=C/[C@H]1[C@H](O)CC(=O)[C@@H]1CCCCCCC(=O)OC (some centres undefined),inactive,–
NC(=O)[C@@H]1CCCN1C(=O)[C@H](Cc1cnc[nH]1)NC(=O)[C@@H]1CCC(=O)N1,inactive,–
CO[C@H]1C=CO[C@@]2(C)Oc3c(C)c(O)c4c(O)c(c5c(nc6cc(C)ccn65)c4c3C2=O)NC(=O)/C(C)=C\C=C[C@H](C)[C@H](O)[C@@H](C)[C@@H](O)[C@@H](C)[C@H](OC(C)=O)[C@@H]1C,inactive,–
CN[C@H](CC(C)C)C(=O)N[C@H]1C(=O)N[C@@H](CC(N)=O)C(=O)N[C@H]2C(=O)N[C@H]3C(=O)N[C@H](C(=O)N[C@@H](C(=O)O)c4cc(O)cc(O)c4-c4cc3ccc4O)[C@H](O)c3ccc(c(Cl)c3)Oc3cc2cc(c3O[C@@H]2O[C@H](CO)[C@@H](O)[C@H](O)[C@H]2O[C@H]2C[C@](C)(N)C(O)[C@H](C)O2)Oc2ccc(cc2Cl)[C@H]1O (some centres undefined),inactive,–
CC(C)(S)[C@@H](N)C(=O)O,inactive,–
NC(=O)CC[C@@H]1NC(=O)[C@H](Cc2ccccc2)NC(=O)[C@H](Cc2ccc(O)cc2)NC(=O)CCSSC[C@@H](C(=O)N2CCC[C@H]2C(=O)N[C@@H](CCCN=C(N)N)C(=O)NCC(N)=O)NC(=O)[C@H](CC(N)=O)NC1=O,inactive,–
Cn1nnc2c(C(N)=O)ncn2c1=O,inactive,–

# Reference: PubChem BioAssay (NCATS)
